Assay results as given in PubChem BioAssay AID1159580 (chemical genetic matrix, 2015).
Among all 5,500 compounds or so, about 2,000 (36%) were called active. About 18% were inconclusive and are not listed. Cut-off read from the data, not from the text of the source: active = normalized growth mostly below about 0.91 (no sharp cut-off); inconclusive = no clear call, values can overlap the other calls; inactive = mostly above about 0.92. This is one part of the list.

Assay: chemical genetic growth profiling, strain panel (AID 1159580);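 note: tested at 20 µM; growth read once vehicle control cultures reached saturation at 30 °C; 1 = growth at the plate median or of vehicle wells; lower values mean less growth of the strain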
Settings: growth OD
[1] = S. cerevisiae deletion strains, locus YAL013W, strain DEP1, stronger effect = lower value
[2] = S. cerevisiae deletion strains, locus YDR150W, strain NUM1, stronger effect = lower value
[3] = S. cerevisiae deletion strains, locus YGR078C, strain PAC10, stronger effect = lower value
[4] = S. cerevisiae deletion strains, locus YNL322C, strain KRE1, stronger effect = lower value
[5] = S. cerevisiae deletion strains, locus YPL055C, strain LGE1, stronger effect = lower value

Measured: normalized growth

Cc1noc(C)c1C(=O)N1CCN(c2ncc(C(F)(F)F)cc2Cl)CC1
inactive: [1] 0.994 | S. cerevisiae deletion strains, locus YBR229C, strain ROT2, stronger effect = lower value 0.988 | S. cerevisiae deletion strains, locus YCL061C, strain MRC1, stronger effect = lower value 0.993 | S. cerevisiae deletion strains, locus YDL101C, strain DUN1, stronger effect = lower value 0.977 | [2] 0.897 | S. cerevisiae deletion strains, locus YEL061C, strain CIN8, stronger effect = lower value 0.975 | [3] 0.994 | S. cerevisiae deletion strains, locus YHR030C, strain SLT2, stronger effect = lower value 1.07 | S. cerevisiae deletion strains, locus YHR087W, strain rtc3, stronger effect = lower value 0.975 | S. cerevisiae deletion strains, locus YJR043C, strain POL32, stronger effect = lower value 0.998 | S. cerevisiae deletion strains, locus YJR075W, strain HOC1, stronger effect = lower value 0.972 | S. cerevisiae deletion strains, locus YKL190W, strain CNB1, stronger effect = lower value 1 | S. cerevisiae deletion strains, locus YLR039C, strain RIC1, stronger effect = lower value 0.995 | S. cerevisiae deletion strains, locus YLR058C, strain SHM2 (second series), stronger effect = lower value 1 | S. cerevisiae deletion strains, locus YLR085C, strain ARP6, stronger effect = lower value 0.982 | S. cerevisiae deletion strains, locus YLR262C, strain YPT6, stronger effect = lower value 0.979 | S. cerevisiae deletion strains, locus YML094W, strain GIM5, stronger effect = lower value 0.968 | S. cerevisiae deletion strains, locus YMR219W, strain ESC1, stronger effect = lower value 1 | S. cerevisiae deletion strains, locus YMR263W, strain SAP30, stronger effect = lower value 1.01 | S. cerevisiae deletion strains, locus YNL128W, strain TEP1, stronger effect = lower value 0.99 | S. cerevisiae deletion strains, locus YNL153C, strain GIM3, stronger effect = lower value 0.986 | S. cerevisiae deletion strains, locus YNL298W, strain CLA4 (second series), stronger effect = lower value 1.02 | [4] 0.989 | S. cerevisiae deletion strains, locus YNR030W, strain Alg12, stronger effect = lower value 0.97 | S. cerevisiae deletion strains, locus YOL006C, strain TOP1, stronger effect = lower value 0.99 | [5] 0.933 | S. cerevisiae deletion strains, locus YPL241C, strain CIN2, stronger effect = lower value 1.1 | S. cerevisiae deletion strains, locus YPR135W, strain CTF4, stronger effect = lower value 0.942 | S. cerevisiae strains, strain wild type, stronger effect = lower value 0.993

c1cnc(N2CCN(Cc3ccc4c(c3)OCO4)CC2)nc1
inactive: [1] 0.95 | S. cerevisiae deletion strains, locus YAL040C, strain CLN3, stronger effect = lower value 0.967 | S. cerevisiae deletion strains, locus YCL061C, strain MRC1 (second series), stronger effect = lower value 0.982 | [2] 0.996 | S. cerevisiae deletion strains, locus YDR363W, strain ESC2, stronger effect = lower value 0.988 | S. cerevisiae deletion strains, locus YER002W, strain NOP16, stronger effect = lower value 0.988 | [3] 0.993 | S. cerevisiae deletion strains, locus YMR307W, strain GAS1, stronger effect = lower value 0.999 | S. cerevisiae deletion strains, locus YNL175C, strain NOP13, stronger effect = lower value 1 | S. cerevisiae deletion strains, locus YNL197C, strain WHI3, stronger effect = lower value 0.976 | S. cerevisiae deletion strains, locus YNL224C, strain SQS1, stronger effect = lower value 0.985 | [4] 0.979 | S. cerevisiae deletion strains, locus YOR083W, strain WHI5 (second series), stronger effect = lower value 0.985 | [5] 0.991
